Measured values taken from PubChem BioAssay (NCATS).
Inconclusive results are not listed. Values without a mark were called inactive. Calls come from the whole dose curve; as a rule, active = well fitted inhibition curve with a large enough effect; inconclusive = small, poorly fitted or top-dose-only effect; inactive = flat fitted curve, though single readings scatter.

Biological target: Aldehyde dehydrogenase, mitochondrial (Homo sapiens) (UniProt P05091)
Test: qHTS for Inhibitors of the Aldehyde Dehydrogenase Family (ALDH2) Primary screen (AID 2061308);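 note: plate controls were vehicle for no effect and reference inhibitor for full effect; nearly all actives have a fitted effect of over 55% in size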
Conditions: ALDH2 enzyme inhibition qHTS, 1536-well; series mostly up to 56 µM; activity change, negative = inhibition: at the top concentration

| SMILES | activity change, negative = inhibition |
| --- | --- |
| CC[C@H](NC(=O)c1c(O)c(-c2ccccc2)nc2ccccc12)c1ccccc1 | -8.81% |
| COc1cc(C(=O)OC[C@H]2O[C@@H](Oc3ccccc3/C=C/C(=O)O)[C@H](O)[C@@H](O)[C@@H]2O)cc(OC)c1OC | -5.64% [at 28 µM] |
| C=C1C(=O)O[C@@H]2C3C(=C(C)[C@@H](O)[C@@H](OC(=O)/C(=C/C)COC(C)=O)[C@@H]12)C(=O)[C@H]1O[C@@]31C (stereo not given in full) | 1.26% [at 28 µM] |
| C[C@@H]1O[C@@H](O[C@H]2[C@H](O)[C@@H](O)[C@H](OC(=O)[C@]34CCC(C)(C)C[C@H]3C3=CCC5[C@@]6(C)CC[C@H](O[C@@H]7O[C@H](C(=O)O)[C@@H](O)[C@H](O)[C@H]7O)C(C)(C)C6CC[C@@]5(C)[C@]3(C)CC4)O[C@@H]2CO)[C@H](O)[C@H](O)[C@H]1O (stereo not given in full) | -16.4% [at 16.9 µM] |
| COC(=O)c1c(CC=C(C)C)c(OC2OC(CO)C(O)C(O)C2O)c2ccccc2c1OC1OC(CO)C(O)C(O)C1O (stereo not given) | 2.24% [at 16.9 µM] |
| O=[N+]([O-])c1ccc(-[n+]2nc(-c3ccccc3)nn2-c2ccc(I)cc2)cc1 | -0.501% |
| CC(C)c1cc2c(c(O)c1O)[C@@]13CCCC(C)(C)C1[C@@H](O)[C@@H]2OC3=O (stereo not given in full) | -22.8% |
| C/C(=C\CC/C(C)=C/CC[C@]1(C)CCc2cc(O)cc(C)c2O1)CC/C=C(\C)C(=O)O | -24.6% [at 28 µM] |
| CC(=O)c1c(C)cc2cccc(O)c2c1O[C@@H]1O[C@H](CO)[C@@H](O)[C@H](O)[C@H]1O | -7.79% |
| COc1ccc(/C=C/C(=O)O[C@@H]2[C@@H](O)[C@@H](O)[C@H](O[C@@H]3C=C(CO)[C@H]4[C@H](O[C@@H]5O[C@H](CO)[C@@H](O)[C@H](O)[C@H]5O)OC=C[C@H]43)O[C@H]2C)cc1O | 8.34% [at 16.9 µM] |
